Assay results taken from PubChem BioAssay AID2313 (Broad Institute, 2010).
Screen size: about 22,000 compounds; about 460 (2.1%) were called active. Roughly 2% stayed inconclusive and do not appear here. The sample holds actives, similar compounds and a random draw of the others, so the mix is not that of the screen.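 Rule for the calls: active = mean inhibition across valid replicates above about 65% (limit read from the data); inconclusive = mean under the limit, yet half or more replicates past it; inactive = the rest.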

Test: Hedgehog pathway signaling inhibitors, primary screen, luminescence, Shh-LIGHT2 cells, Gli-luciferase (AID 2313);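 note: pathway switched on by Shh-conditioned medium diluted 1 in 25 in low serum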
Conditions: Shh-LIGHT2 Gli-luciferase reporter, 30 h; active compounds read high
With `C[C@H]1CN([C@@H](C)CO)C(=O)Cc2cc(NC(=O)C3CC3)ccc2O[C@H]1CN(C)C(=O)Nc1ccc(C(F)(F)F)cc1` the inhibition was -16.6% (inactive).
With `COc1ccc(NC(=O)Nc2cccc3c2O[C@H](CN(C)Cc2ccc(Cl)c(Cl)c2)[C@H](C)CN([C@@H](C)CO)C3=O)cc1` the inhibition was 51.9% (inactive).
In the case of `C[C@H]1CN([C@@H](C)CO)C(=O)c2cccc(NC(=O)c3ccncc3)c2O[C@H]1CN(C)C`, the inhibition is reported as -21.4% (inactive).
In the case of `CC(C)(C)c1ccc(-c2[nH]nc(NC(=O)c3ccccc3Cl)c2Br)cc1`, the inhibition is reported as 25.9% (inactive).
In the case of `CC1(C)CC[C@]2(C(=O)O[C@@H]3O[C@H](CO)[C@@H](O)[C@H](O)[C@H]3O)CC[C@]3(C)C(=CCC4[C@@]5(C)CC[C@H](O[C@@H]6O[C@H](C(=O)O)[C@@H](O[C@@H]7OC[C@H](O)[C@H](O)[C@H]7O)[C@H](O)[C@H]6O)C(C)(C)C5CC[C@]43C)C2C1` (stereo partly specified), the inhibition is reported as 35.4% (inactive).
In the case of `S=C(NCC1CC1)Nc1ccc(Cl)cc1`, the inhibition is reported as -35.4% (inactive).
For `C[C@@H]1CN([C@H](C)CO)C(=O)Cc2cc(NS(=O)(=O)c3ccc(Cl)cc3)ccc2O[C@@H]1CN(C)C`, the inhibition was -10.8% (inactive).
In the case of `CCN1C(=O)c2cccc3c(NC(=S)NC(=O)c4ccccc4)ccc1c23`, the inhibition is reported as 86.3% (active).
In the case of `CC(C)NC(=O)N(C)C[C@H]1Oc2c(NC(=O)c3ccncc3)cccc2C(=O)N([C@@H](C)CO)C[C@H]1C`, the inhibition is reported as 10.7% (inactive).
With `Oc1ccc(CN2CCCC2)c2cccnc12` the inhibition was 85% (active).
With `C[C@H](CO)N1C[C@H](C)[C@@H](CN(C)S(=O)(=O)c2ccc(Cl)cc2)Oc2ccc(NS(=O)(=O)c3cn(C)cn3)cc2C1=O` the inhibition was 25.4% (inactive).
For `COc1ccc(NC(=O)Nc2ccc3c(c2)C(=O)N([C@@H](C)CO)C[C@H](C)[C@H](CN(C)CC2CCCCC2)O3)cc1`, the inhibition was -5.89% (inactive).
With `CCOC(=O)c1cc2ccccc2nc1C` the inhibition was -33.8% (inactive).
With `Cc1noc(C)c1NC(=O)Nc1ccc2c(c1)CC(=O)N([C@H](C)CO)C[C@@H](C)[C@@H](CN(C)S(=O)(=O)c1ccc(Cl)cc1)O2` the inhibition was -13.6% (inactive).
For `COCc1nc2c([nH]1)C(c1ccccc1COc1ccc(Cl)cc1)C(C#N)=C(N)O2` (stereo unspecified), the inhibition was -16.6% (inactive).
For `COc1ccc(NC(=O)Nc2cccc3c2O[C@H](CN(C)C(=O)Nc2cccc4ccccc24)[C@H](C)CN([C@H](C)CO)C3=O)cc1`, the inhibition was -19.9% (inactive).
For `C[C@H](CO)N1C[C@H](C)[C@H](CN(C)S(=O)(=O)c2cccs2)Oc2ccc(NC(=O)Nc3ccccc3)cc2C1=O`, the inhibition was -3.56% (inactive).
With `COc1ccc(NC(=O)Nc2ccc3c(c2)CC(=O)N([C@H](C)CO)C[C@H](C)[C@H](CN(C)S(=O)(=O)c2ccc(OC)cc2)O3)cc1` the inhibition was 15.7% (inactive).
With `O=C(NCCN1CCCCC1)Nc1cccc2ccccc12` the inhibition was 48.1% (inactive).
For `C[C@@H]1CN([C@H](C)CO)C(=O)Cc2cc(NC(=O)CCCN(C)C)ccc2O[C@H]1CN(C)CC1CCCCC1`, the inhibition was 18.8% (inactive).
With `C[C@@H]1CN([C@H](C)CO)C(=O)c2cc(NC(=O)c3ccncc3)ccc2O[C@H]1CN(C)Cc1ccc(Oc2ccccc2)cc1` the inhibition was 73.2% (active).
For `Cc1ccc(NC(=O)CC(=O)Nc2ccc(C)cc2)cc1`, the inhibition was -21.5% (inactive).
In the case of `CNC[C@H]1Oc2ccc(NS(=O)(=O)c3ccc(F)cc3)cc2CC(=O)N([C@H](C)CO)C[C@H]1C`, the inhibition is reported as -2.19% (inactive).
In the case of `C[C@@H]1CN([C@H](C)CO)C(=O)c2cccc(NC(=O)Nc3ccc4c(c3)OCO4)c2O[C@H]1CN(C)C(=O)Nc1ccc(F)cc1`, the inhibition is reported as -8.45% (inactive).
In the case of `COc1c2c(cc3occ(-c4ccc5c(c4)OCO5)c(=O)c13)OC(C)(C)C=C2`, the inhibition is reported as 79.6% (active).
In the case of `COc1ccc(S(=O)(=O)Nc2cccc3c2O[C@H](CN(C)C(=O)NC(C)C)[C@H](C)CN([C@H](C)CO)C3=O)cc1`, the inhibition is reported as 4.9% (inactive).
With `CCCC(=O)Nc1ncnc2c1ncn2C1O[C@@H]2COP(=O)(O)O[C@H]2[C@H]1OC(=O)CCC` (stereo partly specified) the inhibition was -62.8% (inactive).
With `Cc1ccc(OCc2n[nH]c(=S)n2C2CCCCC2)c2c1CCC2` the inhibition was 9.84% (inactive).
For `C[C@H]1CN([C@@H](C)CO)C(=O)Cc2cc(NC(=O)Cc3ccccc3)ccc2O[C@@H]1CN(C)S(=O)(=O)c1ccc(Cl)cc1`, the inhibition was 22.7% (inactive).
For `CCC/C=C/C=C/C1CC(O)C(O)C1C(=O)O` (stereo unspecified), the inhibition was -18% (inactive).
For `C/C=C(/C)C(=O)O[C@H]1CC(C)(C)C[C@H]2C3=CCC4[C@@]5(C)CC[C@H](O[C@@H]6O[C@H](C(=O)O)[C@@H](O[C@@H]7O[C@H](CO)[C@H](O)[C@H](O)[C@H]7O[C@@H]7O[C@H](CO)[C@@H](O)[C@H](O)[C@H]7O)[C@H](O)[C@H]6O[C@@H]6O[C@@H](C)[C@H](O)[C@@H](O)[C@H]6O)C(C)(C)C5CC[C@@]4(C)[C@]3(C)[C@@H](O)[C@@H](O)[C@@]12CO` (stereo partly specified), the inhibition was 99.7% (active).
In the case of `COc1ccc(CNC(=O)c2c(C)oc3c2cc(OC(C)=O)c2ccccc23)cc1`, the inhibition is reported as -2.05% (inactive).
For `CCCN(C)C[C@@H]1OCCCC[C@@H](C)Oc2ccc(NC(=O)CCCN(C)C)cc2C(=O)N([C@H](C)CO)C[C@@H]1C`, the inhibition was -7.4% (inactive).
With `CC(C)NC(=O)Nc1ccc2c(c1)CC(=O)N([C@H](C)CO)C[C@H](C)[C@H](CN(C)Cc1ccc3c(c1)OCO3)O2` the inhibition was -12.2% (inactive).
For `C[C@@H]1CCCCO[C@@H](CN(C)C(=O)Nc2cccc3ccccc23)[C@@H](C)CN([C@H](C)CO)C(=O)c2cc(NS(C)(=O)=O)ccc2O1`, the inhibition was 33.2% (inactive).
For `CC(C)NC(=O)N(C)C[C@@H]1Oc2c(NC(=O)c3cnccn3)cccc2C(=O)N([C@@H](C)CO)C[C@@H]1C`, the inhibition was 2.03% (inactive).
In the case of `S=c1nc2c(cnn2-c2ccccc2)c(Nc2ccccc2)[nH]1`, the inhibition is reported as -7.49% (inactive).
For `C[C@@H]1CN([C@@H](C)CO)C(=O)c2cccc(NC(=O)NC3CCCCC3)c2O[C@@H]1CN(C)CC1CCCCC1`, the inhibition was -35.3% (inactive).
In the case of `C=C1CCC2C(C)(C)C(O)CCC2(C)C1CC/C(C)=C/C(=O)O` (stereo unspecified), the inhibition is reported as 4.62% (inactive).
For `CC1OC(OC2C(OC3C(O[C@H]4CC[C@@]5(C)C(CC[C@]6(C)C5CC=C5[C@@H]7CC(C)(C)C[C@@H](O)[C@]7(C)CC[C@]56C)C4(C)C)OC(C(=O)O)C(O)C3O)OC(CO)C(O)C2O)C(O)C(O)C1O` (stereo partly specified), the inhibition was 7.2% (inactive).
For `C[C@@H]1CN([C@H](C)CO)C(=O)Cc2cc(NC(=O)Cn3cnnn3)ccc2O[C@H]1CN(C)CC1CCCCC1`, the inhibition was -28.8% (inactive).
